This is a sample that favours compounds with a hit; in the whole collection about 1.4% have one here.
MRP reversal: reverses drug resistance mediated by MRP; 0.04% of 85,000 active; H69AR cells + 2 uM doxorubicin, CellTiter-Glo, 72 h; differential viability (reversal), % at 10 µM;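 active = viability drop by adding the cancer drug above about 55%, with treated viability meeting a 40% cutoff, limit read from the data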;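 also: viability without doxorubicin minus viability with 2 µM doxorubicin for each compound; larger differential means the compound sensitizes cells more to doxorubicin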
MRP1 act: MRP-1 activation. H69AR cells + doxorubicin, viability rescue, CellTiter-Glo. viability increase, % at 10 µM. 0.61% of 140,000 active;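 active = viability gain under doxorubicin at or above a set limit, the compound median plus 3 SD, cut at about 4.7% in these data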;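 also: MRP-1 overexpressing cells given doxorubicin 25 µM after compound pretreatment; 18-22 h compound pretreatment then 72 h with doxorubicin before readout; 0% = doxorubicin-only wells and 100% = vehicle-treated cells without doxorubicin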
IL1B cytotox: toxic to HUVEC cells under IL-1B stimulation; 0.41% of 94,000 active; cell count reduction, % at 2 µM; AID 845; HUVEC cell count loss, Hoechst imaging, IL-1B stimulated;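 active = cell count reduction more than 3 SD above the screen-wide mean, cut at about 70% in these data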;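 also: normalized per plate to untreated control cells as the no-loss baseline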
NFkB transloc pot: enhances IL-1B driven NFkB nuclear translocation; HUVEC IL-1B NFkB p65 nuclear translocation imaging; activation, % at 2 µM; 0.3% of 94,000 active; AID 819;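 active = activation above 40%, about the mean plus 3 SD, also judged a hit on visual image review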;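 also: percent activation is computed from the nuclear over cytoplasmic p65 intensity ratio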
NFkB transloc inh: blocks IL-1B driven NFkB nuclear translocation in HUVEC cells. 0.43% of 94,000 active. AID 796. inhibition, % at 2 µM. HUVEC IL-1B NFkB p65 nuclear translocation imaging;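 active = inhibition above about 30% together with a positive call from visual inspection of the well image, limit read from the data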;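 also: nuclear over cytoplasmic p65 intensity ratio measured by imaging; 0% = IL-1B stimulated DMSO wells and 100% = unstimulated DMSO wells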
sdo1 growth: restores growth of sdo1-depleted yeast; S. cerevisiae sdo1-depleted JHY4D growth rescue, OD600 30 h; active compounds read high; pdr5 snq2 efflux-pump mutant strain; z-score at 10 µM; 0.21% of 140,000 active;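 active = z-score above 3 at both the 24 hr and the 30 hr optical density reads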;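 also: z-score against mean and SD of all compound wells on the same plate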
An asterisk follows results filed as active; / = no result shown.

SMILES	MRP reversal	MRP1 act	IL1B cytotox	NFkB transloc pot	NFkB transloc inh	sdo1 growth
COc1ccccc1CNC(=O)c1c(-c2ccccc2)nn(-c2ccccc2)c1C	/	-1	0	6	-6	-1
Cc1ccccc1-n1ncc2c(SCC(=O)NCc3cccs3)ncnc21	-29	-5	-12	105*	-105	0.15
Cc1cccc2c(CC(=O)Nc3ccccc3)noc12	/	2	/	/	/	-1.8
Cc1nc2ccccc2c(=O)n1/N=C/c1c(O)ccc2oc3c(c12)CCCC3	-14	5.9*	/	/	/	-0.73
Cc1ccc(C(=O)NN2C(=O)/C(=C/c3cn(C)c4ccccc34)SC2=S)cc1	/	-4	/	/	/	-0.56
CNS(=O)(=O)c1ccc(Cl)nc1	/	-1	/	/	/	-0.42
Cc1ccc(S(=O)(=O)NNC(=O)c2snnc2C)cc1	24	-3	-3	11	-11	0.39
Cc1cc(Br)ccc1NC(=O)CNC(=O)CN(C)Cc1nc2ccccc2c(=O)[nH]1	-19	4.9*	-26	-3	3	-0.12
Cc1cc(Cl)ccc1OCCCC(=O)NCCN1C(=O)S/C(=C\c2cccnc2)C1=O	/	-5	/	/	/	-1.3
CCCOC(=O)Cn1c(=O)c2cc3c(=O)n(CC(=O)OCCC)c(=O)c3cc2c1=O	-10	-2	/	/	/	0.47
COc1ccc(CCNC(=O)c2cc(-c3cc(C)ccc3O)n[nH]2)cc1OC	-5	0	23	-4	4	0.48
COc1ccc(N2C(C)=CS/C2=C(/C#N)c2nnc(N3CCOCC3)n2-c2ccccc2)cc1	/	-4	-9	46*	-46	0.37
CC(C)CNC(=O)c1cccc(NC(=O)c2ccc(Cl)c([N+](=O)[O-])c2)c1	/	-4	/	/	/	-0.17
COc1ccc(/C=C2/SC(=S)N(CCC(=O)O)C2=O)cc1	/	-4	-17	-7	6	0.21
CC(=O)c1ccc(N2CCN(c3ccc(C(F)(F)F)cn3)CC2)cc1	/	7.8*	/	/	/	0.35
CC(=O)N(Cc1ccco1)c1nc(C(=O)Nc2ccc(Cl)cc2)c(C)s1	/	-2	/	/	/	-1.1
O=C(Cn1c(=O)oc2cc(S(=O)(=O)N3CCCCCC3)ccc21)NC1CCCCC1	11	-3	-18	1	-1	1.6
COc1ccc2occ(C(C)=O)c2c1	-13	0	-24	25	-26	0.82
COC(=O)CCS(=O)(=O)c1ccc(Cl)c(Cl)c1	0	-2	95*	15	-15	0.95
COc1ccccc1/C=c1\sc2nc(-c3ccccc3OC)nn2c1=O	/	-1	14	52*	-52	-0.8
Nc1cc(OC(=O)c2cccs2)nn1S(=O)(=O)c1ccccc1	/	-1	2	17	-17	0.04
O=C(COc1ccc(Cl)cc1)N1CCN(S(=O)(=O)c2ccccc2)CC1	-9	5.1*	-5	3	-4	-1.5
CC(C)C(NS(=O)(=O)c1cccs1)C(=O)NCCN1CCN(c2ccccc2)CC1 (stereo not given)	7	-1	4	-33	33*	0.87
Clc1ccccc1Sc1cnc2ccccc2n1	24	-2	-10	-36	36*	-0.89
N/C(Cc1cccs1)=N\OC(=O)COc1ccc(Br)cc1	-3	5.3*	3	60*	-60	-2.3
SMILES	MRP reversal	MRP1 act	IL1B cytotox	NFkB transloc pot	NFkB transloc inh	sdo1 growth
O=C(CCN1C(=O)/C(=C/C=C/c2ccccc2)SC1=S)Nc1cccnc1	/	0	/	/	/	-1.3
CCC(C)c1ccc(O)c(NC(=O)c2ncn[nH]2)c1 (stereo not given)	10	5.3*	-7	35	-35	0.49
COC(=O)c1ccc(CSc2nnc3ccccn23)o1	-5	-3	-3	152*	-152	0.38
COc1ccc(C2CC(c3ccc(Cl)cc3)n3nc(N)nc3N2)cc1 (stereo not given)	24	30*	25	6	-6	0.14
COc1ccc(-c2cc3nc(C)cc(N4CC(C)CC(C)C4)n3n2)cc1 (stereo not given)	7	5.1*	-12	-22	22	-2
O=C(CSc1ncn[nH]1)Nc1nnc(-c2ccccc2)s1	0	7.2*	/	/	/	0.56
Cc1noc(/C=C/c2ccco2)c1S(=O)(=O)N1CCC(C(=O)N2c3ccccc3CC2C)CC1 (stereo not given)	3	-3	-17	26	-26	-0.65
CC1CCCC(n2c(=S)[nH]c3ccccc3c2=O)C1C (stereo not given)	-25	-5	10	-2	2	-2.3
CCOCCOC(=O)COc1ccc2c(-c3ccccc3)cc(=O)oc2c1	/	-1	/	/	/	-0.91
COc1c(C)cc(Br)cc1C(=O)Nc1cccc(NC(=O)c2ccco2)c1	/	-4	87*	22	-22	-1.1
